# Giardia FBPA inh – inhibitors of Giardia lamblia fructose-1,6-bisphosphate aldolase | A8B2U2 | purified Giardia FBPA | Potency, µM (titrated, usually from 59.6 µM), hits mostly inhibitors | 0.71% of 290,000 active | AID 2451; also: nearly all actives have a fitted effect of over 55% in size
#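 Giardia FBPA (40 nM reagent) was preincubated 10 min at RT with compound (up to 57.5 uM final), then substrate plus GAPDH/TPI/NAD/arsenate coupling system with diaphorase/resazurin was added; resorufin fluorescence (525/598 nm) was read after 20 min.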
# TbPYK inhibitor – blocks Trypanosoma brucei pyruvate kinase; AID 624173; Potency, µM (highest dose often 76.8 µM), hits mostly inhibitors; TbPYK enzyme, Kinase-Glo Plus ATP luminescence, 45 min; 0.12% of 410,000 active; also: nearly all actives have a fitted effect of over 50% in size
#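 Luminescence from Kinase-Glo Plus, added after a 45-minute room-temperature reaction, served as the end-point read-out. The enzyme and substrate were preincubated with compound before ADP (130 uM final) initiated turnover. Concentration-effect curves came from normalized qHTS data.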
# LmPK inh – blocks Leishmania mexicana pyruvate kinase activity; purified LmPK, Kinase-Glo ATP luminescence, 1 h; 0.37% of 290,000 active; Q27686; AID 1721; Potency, µM (doses to about 57.5 µM), hits mostly inhibitors
# Target sequence (Q27686 whole entry, looked up): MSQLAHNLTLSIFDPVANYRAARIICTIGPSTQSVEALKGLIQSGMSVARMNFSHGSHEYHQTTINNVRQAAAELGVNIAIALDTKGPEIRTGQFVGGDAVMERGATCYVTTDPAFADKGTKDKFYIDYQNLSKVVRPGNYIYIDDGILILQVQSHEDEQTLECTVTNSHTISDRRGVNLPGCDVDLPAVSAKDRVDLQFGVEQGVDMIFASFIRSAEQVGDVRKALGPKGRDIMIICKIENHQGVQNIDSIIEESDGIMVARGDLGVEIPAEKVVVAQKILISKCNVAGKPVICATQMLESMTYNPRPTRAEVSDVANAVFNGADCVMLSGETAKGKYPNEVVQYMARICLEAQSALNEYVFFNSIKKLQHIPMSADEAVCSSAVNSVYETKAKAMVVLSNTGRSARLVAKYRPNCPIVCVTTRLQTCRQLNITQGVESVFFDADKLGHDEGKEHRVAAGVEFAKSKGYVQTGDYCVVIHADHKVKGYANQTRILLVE
#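 qHTS format; LmPK 0.1 nM; substrates PEP 0.5 mM and ADP 0.1 mM. One-hour room-temperature incubation, then coupled luciferase luminescence; 0.5 nM enzyme wells mark activation.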
# Cycloheximide cs – counter-screen for Shiga toxin inhibitors: cycloheximide protein synthesis inhibition | cell reporter, cycloheximide protein synthesis inhibition counterscreen | max response, % | 12% of 300,000 active | AID 2314; in the data active = max response mostly above about 13%, no sharp cut-off; inactive = mostly below about 14%; also: read at 38.3 µM for the half of the compounds with a filed dose
# Shiga toxin inh – inhibitors of Shiga toxin in Vero cells; Vero cells, Shiga toxin protein synthesis inhibition reporter; inhibition, % at 38.7 µM; 9.2% of 290,000 active; AID 2315; in the data active = inhibition mostly above about 28%, no sharp cut-off; inactive = mostly below about 43%
# RE007 growth inh – less growth of the S. pombe RE007 Vpr strain | S. pombe RE007 Vpr strain, BacTiter-Glo ATP luminescence, 24 h | Potency, µM (top dose mostly 92.2 µM), usual class: inhibitors | 0.21% of 360,000 active | AID 651644; active = well fitted falling curve with a large enough effect; inconclusive = small, poorly fitted or top-dose-only effect; inactive = no such curve, though single readings can be large or run the other way; also: nearly all actives have a fitted effect of over 50% in size
#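 Fission yeast strain RE007, carrying one chromosomally integrated HIV-1 vpr copy, was seeded at OD 0.01 in PMG+AL medium with 23 nL pinned compound. After 24 h at 30 °C and 99% humidity, viability was read by BacTiter-Glo luminescence.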
# A number is an active result; – = inactive; ? = inconclusive; · = no result given; [ ] = remark or other dose. This is one part of a sample in which hits are shown more often than they occur. Unless noted, calls follow the shape of the dose curve; as a rule, active = well fitted curve in the direction sought with a large enough effect; inconclusive = small, poorly fitted or top-dose-only effect, or another doubt; inactive = no such curve, though single readings can be large; an effect the other way counts as inactive or inconclusive.
SMILES,Giardia FBPA inh,TbPYK inhibitor,LmPK inh,Cycloheximide cs,Shiga toxin inh,RE007 growth inh
O=C(NCCc1ccc(Cl)cc1)Nc1ccc(Cl)cc1,–,–,–,–,43,–
CCc1ccc(NC(=O)CSc2nc3c(c(=O)[nH]2)CN(Cc2ccc(C)cc2)CC3)cc1,·,–,·,·,·,·
COC(=O)c1ccc(-c2n[nH]c(=O)c3ccccc23)cc1,–,–,–,–,–,–
CCN(CCn1cccn1)C(=O)c1cc(COc2cc(C)ccc2C)on1,·,–,–,62,168,–
CN[C@@H](CCCN=C(N)N)C(=O)N[C@@H](CCCCN)C(=O)N1CCC[C@H]1C(=O)N[C@@H](Cc1c[nH]c2ccccc12)C(=O)N[C@H](C(=O)N[C@H](CC(C)C)C(=O)O)C(C)(C)C,–,·,·,–,–,·
Cc1cc(N2CCCC2)nc(SCC(=O)c2ccccc2)n1,–,–,–,–,–,–
CCC(=NCc1ccco1)c1c(C(F)(F)F)[nH]n(-c2nc3ccccc3s2)c1=O,–,–,–,45,52,–
N#Cc1c(Cl)nsc1NN,–,–,?,29,70,?
Oc1c(C(c2ccccc2Cl)N2CCN(Cc3ccccc3)CC2)sc2nc(-c3ccco3)nn12 (stereo unspecified),·,–,·,·,·,·
O=C(CSc1nc2ccccc2[nH]1)N/N=C/c1ccncc1,–,–,–,–,–,–
COc1cc(-c2noc(-c3ccc(NCC4CCCO4)c([N+](=O)[O-])c3)n2)cc(OC)c1OC (stereo unspecified),·,–,·,·,·,·
Cc1ccc(C(=O)c2cn(CC(=O)Nc3ccc4c(c3)OCCO4)c3nc(C)ccc3c2=O)cc1,·,–,·,·,·,·
O=c1c(-c2cc(F)cc(F)c2)nc2cnc(N3CCNCC3)nc2n1-c1ccccc1,–,·,·,·,·,·
O=C(COC(=O)c1cccc(NC(=O)c2ccco2)c1)c1ccc(Br)cc1,–,·,–,79.8,116.7,–[3.69 µM]
COCCn1c(C)cc(C(=O)COC(=O)c2ccc(Br)o2)c1C,–,–,–,29,55,–
Cc1coc2cc3oc(=O)c(CCC(=O)N4CCCCC4)c(C)c3cc12,·,–,·,·,·,·
COC(=O)c1sc(NC(=S)NC(=O)c2cccc(C)c2)nc1C,–,–,–,–,–,–
Cc1cccc(NC(=O)CSc2nccn2Cc2ccco2)c1C,–,–,–,18,–,–
O=C(c1cccc(Cl)c1)N1CCC(N2CCC(C(=O)N3CCCC3)CC2)CC1,–,–,–,21,–,–
Cc1ccc(C)c(-c2ccc(=O)n(Cc3c(F)cccc3Cl)n2)c1,–,–,–,–,–,–
O=C1c2ccccc2C(=Cc2cccnc2)c2ccccc21,·,–,·,·,·,–
Cc1cc2c(cc1C)/C(=N/NC(=O)c1ccccn1)CCC2,–,–,–,53,49,–
CCCN=C(C)c1c(-c2ccccc2)[nH]n(-c2nc3ccccc3s2)c1=O,–,–,–,–,–,–
Cc1ccc(CONC(=O)c2ccc(OC(F)F)cc2)cc1,–,–,–,24,69,–
O=C(CNC(=O)c1ccco1)N=Nc1c(O)[nH]c2ccc(Br)cc12,–,–,–,–,–,–
SMILES,Giardia FBPA inh,TbPYK inhibitor,LmPK inh,Cycloheximide cs,Shiga toxin inh,RE007 growth inh
COc1ccc(C2=C(C)C(N3CCC(C(=O)NCc4ccco4)CC3)=NS2(=O)=O)cc1,·,–,·,·,·,·
CC(C)(C)n1ncc2c(=O)n(CC(=O)N3CCc4ccccc43)cnc21,–,–,–,11.6,68.6,–
NC(CO)c1csc(NC(=O)Nc2cccc(Cl)c2)n1 (stereo unspecified),·,–,·,·,·,–[18.4 µM]
CCc1c2c(nc3ccc(OC)cc13)OC(C)C2 (stereo unspecified),–,·,·,·,·,·
Cc1ccc(NC(=O)c2ccccc2F)nc1,–,–,?,43,66,–
O=C(Nc1nnc(SCC(=O)N2CCCc3ccccc32)s1)c1ccc2ccccc2c1,–,–,–,37,58,–
Cc1ccc(/C=C2\Sc3ccccc3C2=O)s1,–,–,11µM,14,34,–
O=C(Cn1ncc(N2CCOCC2)c(Br)c1=O)c1ccc(Cl)cc1,–,–,–,35,80,–
CCCCNC(=O)Nc1nnc(-c2ccccc2)o1,–,–,–,29,–,–
O=C(CSc1nc2sc3c(c2c(=O)n1-c1ccccc1)CCCC3)NCc1ccco1,–,–,–,–,–,–
CC1(C)CC(=Cc2ccccc2[N+](=O)[O-])C(=O)c2ccccc21,·,–,·,·,·,–
CCOC(=O)[C@]12Cc3cc(Cl)ccc3[C@H]1N(C1CCCCC1)C(=O)c1cc(OC)ccc12,·,–,·,·,·,63µM
CC(c1ccco1)N(C(=O)Nc1ccc(Cl)cc1)c1ccccn1 (stereo unspecified),–,–,–,10.6,–,–
O=C1/C(=C\c2ccccc2)CCc2c1[nH]c1ccccc21,–,–,–,42,52,–
CCc1ccc2nc3sc(C(=O)N4CCc5ccccc54)c(N)c3cc2c1,–,·,–,–,–,·
COc1cccc(-c2nc3sc4c(c3c(=O)[nH]2)CCCCC4)c1,–,–,–,21,75,–
N[C@@H](CCCC(=O)O)C(=O)O,–,·,·,·,·,·
O=[N+]([O-])c1cccc2ccc(/C=C/c3cccc(Br)c3)nc12,–,–,–,42.0,70.5,–
COc1ccccc1C(=O)N/C(=C\c1cn(S(=O)(=O)N(C)C)c2ccccc12)C(=O)N1CCOCC1,·,–,–,–,–,–
Cc1cc[n+](-c2ccccc2)c2ccccc12,–,–,–,–,–,–
Cc1ccccc1Nc1nnc(SCC(=O)c2ccc(O)cc2O)s1,–,–,–,–,–,–
COc1cc(/C=C/c2ccc3cccc(OC)c3n2)c(O)c([N+](=O)[O-])c1,–,–,–,–,–,–
COc1ccc(OCc2cc(C(=O)NC(C)Cn3cncn3)no2)c(Cl)c1 (stereo unspecified),·,–,–,40,62,–
COc1ccc(S(=O)(=O)N2CCC(C(=O)Nc3ccc(S(=O)(=O)N4CCCC4)cc3)CC2)cc1OC,·,–,·,·,·,–
O=C(OCCN1CCCCC1)c1ccccc1Br,–,–,–,35.4,–,–
SMILES,Giardia FBPA inh,TbPYK inhibitor,LmPK inh,Cycloheximide cs,Shiga toxin inh,RE007 growth inh
COc1cc(N2C(=O)C=CC2=O)c(OC)cc1Cl,?,?,14µM,–,–,40µM
CCC1Sc2ccccc2N(CC(=O)NCc2ccc(C)cc2)C1=O (stereo unspecified),·,–,·,·,·,·
COC(=O)c1ccc(-c2ncc[nH]2)cc1,–,–,–,24.0,–,–
Oc1ccc(Cl)cc1,–,–,·,·,·,–[18.4 µM]
CCCc1cc(=O)[nH]c2nnc(SCC(=O)Nc3cc(C)on3)n12,·,–,·,·,·,–
CCC(=O)Nc1ccc(-c2csc(C)n2)cc1,–,–,–,22.7,–,–
CCOC(=O)c1cnc2c(ccc3ccccc32)c1NCCCN(C)C,–,–,–,33,131,?
CCCCCCC(=O)Nc1ccc(Cl)cn1,–,–,–,32,100,–
CC1(C)Cc2c(cnn2-c2ccc(F)cc2)C(NC(=O)c2ccc(=O)oc2)C1 (stereo unspecified),·,–,–,22.4,–,–
Cc1ccc(/C=N/Nc2cccc3cccnc23)c(O)c1,–,–,–,27.7,–,–

# Screening data: PubChem BioAssay, National Center for Advancing Translational Sciences (NCATS)
